What is called inhibition is the drop in the measured response relative to a control, in per cent.

Among the data in PubChem BioAssay AID853 (Columbia University Molecular Screening Center, 2007) are fraction fluorescence in grains and inhibition values, retold here.

SMILES strings stand for the structures. About 200 (0.43%) of roughly 47,000 compounds were called active. Not shown: some 1% with an inconclusive outcome.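 How the source made its calls: active means inhibition of aggregate fluorescence above about 70%, also judged a hit by eye on the cell image (limit read from the data, passing the limit was not always enough); inconclusive means no rule stated for this call; inactive means not judged a hit on image review.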 This excerpt belongs to a sample that is enriched for actives.

The nature of the test: removal of polyQ htt aggregates in HeLa – imaging, HeLa Exon1htt(103Q)mCFP, confocal imaging, primary screen (AID 853).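 Further: cells exposed to compound for three days before fixation.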 The note with it: aggregate imaging, at 1.5 µM; fraction fluorescence in grains: measured here: aggregate grain fluorescence fraction, stronger effect = lower value; inhibition: stronger effect = higher value, zero = plate's median compound well.
With `CCOC(=O)CN1C(=O)C(=O)c2cc(C)ccc21`, the fraction fluorescence in grains stood at 50.7 and the inhibition was -31.2% (inactive).

In the case of `COc1ccccc1NC(=O)c1ccc2nc(N3C(=O)CCC3=O)sc2c1`, the fraction fluorescence in grains turned out to be 16.5 and the inhibition is 20.1% (inactive).

Regarding `Cc1cc(C(=O)Nc2ccccc2N2CCOCC2)c2ccccc2n1`, the fraction fluorescence in grains came to 9.37 and the inhibition was 47.3% (inactive).

For the compound `CN(C)/C=C(\C#N)C(=O)c1cccnc1Oc1cccc(F)c1`, the fraction fluorescence in grains stood at 38.8 and the inhibition was -0.9% (inactive).

As to `CCSC(C)CC1C/C(=N/O)c2c(C)noc2C1` (centres undefined), the fraction fluorescence in grains is 43.5 and the inhibition was -15.9% (inactive).

`O=C(NC1CCc2ccccc21)C12CN(Cc3ccccc3)CC1C(c1cccc([N+](=O)[O-])c1)=NO2` (centres undefined): the fraction fluorescence in grains was determined as 39 and the inhibition was -1.5% (inactive).

As to `O=C(NC1(C(F)(F)F)NC(=O)N(Cc2cccnc2)C1=O)c1ccccc1Cl` (centres undefined), the fraction fluorescence in grains was 32.6 and the inhibition is 13.2% (inactive).

Take `CCC(c1nnnn1C1CCCC1)N(Cc1cccs1)Cc1cc2cccc(C)c2[nH]c1=O` (centres undefined): the fraction fluorescence in grains turned out to be 14.9 and the inhibition is 27.8% (inactive).

`CC(Sc1nnc(Cc2ccc([N+](=O)[O-])cc2)o1)C(N)=O` (centres undefined): the fraction fluorescence in grains came to 30.7 and the inhibition was 0.3% (inactive).

As for `COc1ccc(C2CC(=O)C=C(NCC3CCCO3)C2)cc1` (centres undefined), the fraction fluorescence in grains was found to be 23.6 and the inhibition is 30.2% (inactive).

Turning to `CCC(=O)Nc1nc2ccccc2n1Cc1ccccc1C`, the fraction fluorescence in grains was 32.9 and the inhibition was 4.8% (inactive).

Regarding `CCOc1ccccc1C(=O)NC1CC2CCCC(C1)N2Cc1ccccc1` (centres undefined), the fraction fluorescence in grains stood at 14.9 and the inhibition was 23.5% (inactive).

Regarding `c1ccc(-c2noc(-c3cccs3)n2)nc1`, the fraction fluorescence in grains was 20.2 and the inhibition was -19.7% (inactive).

For `CCOc1ccc(NC(=O)Nc2cc(C)on2)cc1`, the fraction fluorescence in grains amounted to 23.9 and the inhibition is -47.8% (inactive).

Consider `COc1ccccc1NC(=O)CSc1nnc(C)n1CC1CCCO1` (centres undefined), for which the fraction fluorescence in grains amounted to 15.8 and the inhibition is 17.7% (inactive).

Take `Cn1sc(NC(=O)c2ccccc2)nc1=O`: the fraction fluorescence in grains stood at 24.3 and the inhibition is -16.8% (inactive).

For `CCOC(=O)C(C)Oc1cccc2c(=O)n(CC(=O)N3CCc4ccccc43)ccc12` (centres undefined), the fraction fluorescence in grains stood at 44.7 and the inhibition was -33.2% (inactive).

In the case of `CCn1c(O)c2ccc(C(=O)N=NC(=O)c3cccnc3)cc2c1O`, the fraction fluorescence in grains is 37.7 and the inhibition is -25.3% (inactive).

For `Cc1noc(COc2ccccc2OCc2onc(C)c2Cl)c1Cl`, the fraction fluorescence in grains stood at 24.8 and the inhibition is -49.4% (inactive).

Take `Cc1ccn(C(CC(=O)c2ccc(Br)cc2)C(=O)O)n1` (centres undefined): the fraction fluorescence in grains came out at 10.2 and the inhibition is 68.3% (inactive).

As to `Cc1cccc(N2CCN(C(=O)CN(C)S(=O)(=O)c3ccc4c(c3)CCC(=O)N4)CC2)c1C`, the fraction fluorescence in grains stood at 43.8 and the inhibition was -18.5% (inactive).

As to `COc1cc(/C=C(\C#N)c2nc3c(s2)CC(C)CC3)ccc1O` (centres undefined), the fraction fluorescence in grains is 38.1 and the inhibition was 4% (inactive).

For `Cc1cccc(NC(=O)CSc2nc3c(c(=O)[nH]2)CCCC3)c1C`, the fraction fluorescence in grains amounted to 17.3 and the inhibition was 10.8% (inactive).

`O=C1/C(=C\Nc2ccccc2)CCN1c1ncccn1`: the fraction fluorescence in grains amounted to 25.9 and the inhibition is 18.4% (inactive).

As to `Cc1ccc(-n2nc3c(c2NC(=O)CCC2CCCCC2)CS(=O)C3)cc1` (centres undefined), the fraction fluorescence in grains turned out to be 38.7 and the inhibition is 17.6% (inactive).

In the case of `COc1ccc(CNC(=O)CCn2cccc2)cc1`, the fraction fluorescence in grains was found to be 29.6 and the inhibition was -25.4% (inactive).

Regarding `O=C(O)c1ccc(NS(=O)(=O)c2cccc3nsnc23)cc1`, the fraction fluorescence in grains is 5.36 and the inhibition was 70.5% (active).

As to `C=CCNC(=S)NNc1ncnc2sc3c(c12)CC(C)(C)OC3`, the fraction fluorescence in grains was 40.7 and the inhibition was -39.2% (inactive).

With `CCCCOc1ccc(NC(=O)CSCC(=O)OCC)cc1`, the fraction fluorescence in grains worked out at 53.3 and the inhibition is -31.6% (inactive).

As to `Cc1c(NC(=O)c2cc(-c3ccc(Cl)s3)nc3ccccc23)c(=O)n(-c2ccccc2)n1C`, the fraction fluorescence in grains was 26.1 and the inhibition is 21.8% (inactive).

As for `C=CCn1c(-c2ccc3[nH]c(C)c(C)c3c2)n[nH]c1=S`, the fraction fluorescence in grains came out at 89.3 and the inhibition is -112% (inactive).

With `O=C(c1ccc(F)cc1)c1c[nH]c(C(=O)NCc2cccnc2)c1`, the fraction fluorescence in grains stood at 38.1 and the inhibition is 1% (inactive).

For `O=C(NCCCCc1ccccc1)C1CC(c2ccc([N+](=O)[O-])cc2)=NO1` (centres undefined), the fraction fluorescence in grains came to 23.6 and the inhibition was 39.3% (inactive).

Regarding `CCCCOC(=O)Cn1c(=O)n(CC(=O)OCCCC)c2cc(C)ccc21`, the fraction fluorescence in grains was determined as 19 and the inhibition was -6.9% (inactive).

Turning to `CSc1ccc(-c2c(C#N)c(N)nc3c2c(C)nn3-c2ccccc2)cc1`, the fraction fluorescence in grains was determined as 47.5 and the inhibition is -12.6% (inactive).

Take `COc1nc(NC2CCCCC2)nc(N2CCCCCC2)n1`: the fraction fluorescence in grains stood at 7.28 and the inhibition was 62.7% (inactive).

For `Cc1ccc(-n2ccc(=O)c(C(=O)O)n2)cc1`, the fraction fluorescence in grains came out at 23.5 and the inhibition was 0.4% (inactive).

As for `Cc1nnc(SCC(=O)NCCOc2ccc(Cl)cc2)n1-c1ccccc1`, the fraction fluorescence in grains worked out at 36.3 and the inhibition was 2.1% (inactive).

For the compound `Cc1cc(Cl)c(S(=O)(=O)N(C)C)cc1OCC(N)=O`, the fraction fluorescence in grains was found to be 20.5 and the inhibition was -7.1% (inactive).

Regarding `Cc1cccc(C)c1-n1c(C)cc(/C=C2\C(=O)NN(c3ccccc3)C2=O)c1C`, the fraction fluorescence in grains amounted to 26.9 and the inhibition was 30.9% (inactive).

Turning to `Cc1ccccc1NC(=O)c1cnn(-c2ccccc2)c1NC(=O)c1ccco1`, the fraction fluorescence in grains was 65.2 and the inhibition was -45.9% (inactive).

With `COc1ccc(C(CNC(=O)c2cccnc2SC)N2CCOCC2)cc1` (centres undefined), the fraction fluorescence in grains was 16.3 and the inhibition was 9.2% (inactive).
